Usually inhibition stands for the relative decrease from the control value, in per cent.

Values without a mark were called inactive. The list shows a part of the results. The source made the active and inactive calls.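 Rule for the calls, unless noted: active = mean inhibition over triplicates exceeding the hit threshold derived in the original primary screen (cut at about 11% in these data); inactive = the rest.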

One experiment in a line: compounds suppressing VP16-driven luciferase signal – cell-based, luminescence, high throughput, counter-screen for LRH-1 inverse agonist project (AID 651615; in the data active = inhibition above about 33%). The note with it: Gal4-VP16 luciferase reporter cells, at 3.6 µM, stronger effect = higher value.
Turning to `CN(C)c1ccc2nc3ccc(=[N+](C)C)cc-3sc2c1`, the inhibition is 52.9% (active).
On the same count and under the same terms, as for `COc1ccc(/C=C/C(=O)O)cc1O`, the figure is 2.63%; as for `Cc1cc(C)n2c(Nc3ccc4c(c3)OCCO4)c(-c3cc4ccccc4o3)nc2n1`, 0.38%; as for `O=C(Nc1ccc(Br)cn1)C1CCN(S(=O)(=O)c2cccs2)CC1`, 45.3% (active).
Same read-out and setting: under `C#CCN(C[C@@H]1[C@@H](OC(=O)Nc2cccs2)[C@@H](OC(=O)Nc2cccs2)Cn2c(=O)ccc(=O)n21)S(=O)(=O)c1ccc(C)cc1` stands 36.8% (active); under `CC(C)(C)C(=O)/C(=C\c1cccc([N+](=O)[O-])c1)n1cncn1`, 85% (active); under `CC1=C(CO)C(=O)OC([C@@H](C)C2CC[C@H]3C4C[C@H]5O[C@]56[C@@H](O)C=CC(=O)[C@]6(C)C4CC[C@]23C)C1` (stereo not given in full), 79.6% (active).
For the compound `COc1ccc(-c2cc(-c3nc4ccccn4c3NCc3ccccc3)ccc2OC)cc1`, the inhibition is 98.7% (active).
`CCc1cc(-c2nnn(CCC3COCCO3)c2CC)ccc1-c1cn(Cc2ccc3ccccc3c2)nn1` (stereo not given): the inhibition was 39.4% (active).
Still for that read-out and setting: as for `CCN(CC)CCC(=O)N1C/C(=C/c2ccccc2)C(=O)/C(=C\c2ccccc2)C1`, the figure is 76.2% (active); as for `COc1ccc(-c2noc(CCCC(=O)NC3CCCC3)n2)cc1`, 34.5% (active).
Same read-out and setting: under `O=C(N/N=C/c1ccc([N+](=O)[O-])s1)c1cccnc1` stands 7.08%; under `CC(C)(C)C(=O)/C(=C/c1cccc([N+](=O)[O-])c1)n1cncn1`, 83.7% (active).

The nature of another experiment: reduced OD of V66 E. coli with T4 gene 2 phage – absorbance, RecBCD inhibitor project, confirmation (AID 651982). Particulars: E. coli V66 + T4 2- phage, growth OD; at 11.9 µM; stronger effect = higher value.
On to `CC(C)(C)C(=O)Nc1c(Br)c(C2CC2)nn1-c1ccccc1`, for which the inhibition was -0.86%.
Still for that read-out and setting: under `CCN1CCN(c2nc(Nc3cc(OC)ccc3OC)nc(Nc3cc(OC)ccc3OC)n2)CC1` stands -0.69%; under `Cc1ccc(-c2cnc(C(O)c3cc(Cl)cc(Cl)c3)[nH]2)cc1` (stereo not given), 12.2% (active); under `S=C(NCC1COc2ccccc2O1)Nc1ccc(Br)cc1` (stereo not given), 4.21%.
The same measure, in the same setting: under `COc1cccc(C(O)c2ncc(-c3ccc4ccccc4c3)[nH]2)c1` (stereo not given) stands 7.6%; under `CC1(C(=O)NS(=O)(=O)c2ccccc2)CCN1C(=O)C/C=C/c1ccccc1` (stereo not given), -4.38%.
The same measure, in the same setting: under `CCN1CCN(C(=O)N[C@@H](C(=O)N[C@@H]2C(=O)N3C(C(=O)O)=C(CSc4nnnn4C)CS[C@H]23)c2ccc(O)cc2)C(=O)C1=O` stands 99.8% (active); under `CC(=O)NC(c1cccs1)c1cc(Br)c2cccnc2c1O` (stereo not given), 10.7%; under `O=C1c2ccccc2C2=Nc3ccccc3SC(c3ccccc3F)C12` (stereo not given), 8.51%.
In the case of `C=CCNC(=O)CSc1nc2sc(C)c(C)c2c(=O)[nH]1`, the inhibition was -1.59%.
Consider `CC1=C(C/C=C(\C)CCCC(C)CCCC(C)CCCC(C)C)C(=O)c2ccccc2C1=O` (stereo not given), for which the inhibition was 0.32%.
On to `CCCCC(=O)NC(c1ccc(OC)c(OC)c1)c1ccc2cccnc2c1O` (stereo not given), for which the inhibition was 13.9% (active).
The same measure, in the same setting: as for `NC1=NC(=O)C(Cc2cccc(Cl)c2Cl)S1` (stereo not given), the figure is 0.33%; as for `Cc1ccc(NC(=O)Nc2nnc(-c3ccncc3)s2)cc1`, 2.33%.
Same read-out and setting: under `CCNC(=S)N(CCc1c(C)[nH]c2ccc(C)cc12)Cc1ccco1` stands -0.28%; under `C=CCn1c(=O)c(C(=O)NCc2ccc3c(c2)OCO3)c(O)c2ccccc21`, 4.97%.
Turning to `CCn1cc(C(=O)NCCO)c(=O)c2cc(F)c(N3CCN(C)CC3)cc21`, the inhibition is 103% (active).

These data come from PubChem BioAssay.
